Assay results from PubChem BioAssay (NCI).
This is part of a sample that, as a whole, favours compounds with a hit. Of some 83,000 tested, about 20% had one in any assay.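 Plates (96-well) were seeded with cells, treated with compound at one concentration, and incubated for 48 hours before percent growth was determined.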 The source made the active and inactive calls. How the source made its calls: active means growth percent below 10; inactive means the rest.

Columns and labels:
Assay in all cases: NCI-60 one-dose screen, 48 h (100 = growth as untreated, 0 = no growth, -100 = all killed)
Conditions in all cases: 10 µM unless noted
T-47D breast = tested on: T-47D breast
BT-549 breast = tested on: BT-549 breast
MDA-MB-435 melanoma = tested on: MDA-MB-435 melanoma
SW-620 colon = tested on: SW-620 colon
MCF7 breast = tested on: MCF7 breast
HCT-116 colon = tested on: HCT-116 colon
HCC-2998 colon = tested on: HCC-2998 colon
KM12 colon = tested on: KM12 colon

Measured: growth

CCCCCCCC/C=C\CCCCCCCCOc1ccccc1CC(=O)NCC[N+]1(C)CCOCC1
inactive: T-47D breast 84.4% | BT-549 breast 82.3% | MDA-MB-435 melanoma 95.8% | SW-620 colon 81.7% | MCF7 breast 82.2% | HCT-116 colon 71.8% | HCC-2998 colon 45.4% | KM12 colon 47.3%

CC1(C)C(N)=Nc2cc(OCCCN3Cc4ccc(OCCc5cn(CC(=O)N6CCC(CCN7CCCC7)CC6)nn5)cc4C3)c(OCC3CC3)cc21
inactive: T-47D breast 92.3% | BT-549 breast 100% | MDA-MB-435 melanoma 102% | SW-620 colon 109% | MCF7 breast 89.3% | HCT-116 colon 103% | HCC-2998 colon 122% | KM12 colon 107%

CN1Cn2c(ccc2C(F)(F)F)C(=O)CS1(=O)=O
inactive: T-47D breast 115% | BT-549 breast 105% | MDA-MB-435 melanoma 103% | SW-620 colon 104% | MCF7 breast 98.4% | HCT-116 colon 94.9% | HCC-2998 colon 104% | KM12 colon 110%

C[C@@H]1O[C@@H](O[C@H]2[C@@H](OC(=O)[C@]34CCC(C)(C)C[C@H]3C3=CC[C@@H]5[C@@]6(C)C[C@H](O)[C@H](O[C@@H]7O[C@H](CO)[C@@H](O)[C@H](O)[C@H]7O)[C@@](C)(CO)[C@@H]6CC[C@@]5(C)[C@]3(C)C[C@H]4O)OC[C@@H](O)[C@@H]2O)[C@H](O)[C@H](O[C@@H]2OC[C@@H](O)[C@H](O[C@@H]3OC[C@](O)(CO)[C@H]3O[C@@H]3OC[C@@H](O)[C@H](O)[C@H]3O)[C@H]2O)[C@H]1O[C@@H]1OC[C@](O)(CO)[C@H]1O
active: HCC-2998 colon -1.75%
inactive: T-47D breast 49.8% | BT-549 breast 74.4% | MDA-MB-435 melanoma 52.1% | SW-620 colon 75.4% | MCF7 breast 68.9% | HCT-116 colon 46.3% | KM12 colon 66.5%

COC(=O)N/N=C/c1c[n+]([O-])c2ccccc2[n+]1[O-]
inactive: T-47D breast 20.4% | BT-549 breast 108% | MDA-MB-435 melanoma 96.4% | SW-620 colon 103% | MCF7 breast 93.6% | HCT-116 colon 104% | HCC-2998 colon 104% | KM12 colon 103%

O=C1Nc2ccccc2/C1=C/c1cccn1CCCCCn1c2ccccc2c(=O)c2ccccc21
active: T-47D breast 1.55% | MCF7 breast 1.17%
inactive: BT-549 breast 65.5% | MDA-MB-435 melanoma 93.6% | SW-620 colon 100% | HCT-116 colon 69.8% | HCC-2998 colon 42.5% | KM12 colon 12.1%

Cn1cc(C2=C(c3cccc4ccccc34)C(=O)NC2=O)c2cc(Br)ccc21
inactive: T-47D breast 81.3% | BT-549 breast 109% | MDA-MB-435 melanoma 95.7% | SW-620 colon 96.1% | MCF7 breast 84.3% | HCT-116 colon 71.3% | HCC-2998 colon 126% | KM12 colon 89.7%

CN1CCN(C(=O)OCc2nc3c(N4CCOCC4)nc(Cl)nc3n2C)CC1
inactive: KM12 colon 15.5%
active: T-47D breast -29.3% | BT-549 breast -84.2% | MDA-MB-435 melanoma -55.4% | SW-620 colon -84.9% | MCF7 breast -45.9% | HCT-116 colon -88.5% | HCC-2998 colon -9.16%

COc1ccc(-c2nnc3n(C)c(=O)c4ccccc4n23)cc1O
active: MDA-MB-435 melanoma -40.8%
inactive: T-47D breast 30.2% | BT-549 breast 41.4% | SW-620 colon 23.9% | MCF7 breast 18.2% | HCT-116 colon 13.1% | HCC-2998 colon 33.7% | KM12 colon 24.2%

O=C(Nc1ncc(Cc2cccc(C(F)(F)F)c2)s1)c1ccc(-n2cnnn2)cc1
inactive: T-47D breast 44.7% | BT-549 breast 67.6% | MDA-MB-435 melanoma 24% | SW-620 colon 53.4% | MCF7 breast 28.7% | HCT-116 colon 42.4% | HCC-2998 colon 48.9% | KM12 colon 28.8%

CCCN1C(=O)/C(=c2\sc3n(c2=O)NC2C(N=3)N(CC)C(=O)N2CC)c2ccccc21 (stereo not given)
inactive: T-47D breast 26.2% | BT-549 breast 62.8% | SW-620 colon 31.5% | MCF7 breast 17.5% | HCT-116 colon 15.6% | HCC-2998 colon 30.4% | KM12 colon 30.3%
active: MDA-MB-435 melanoma -10.6%

Cc1ccc(Cc2cnc(NC(=O)c3cc(C)oc3C)s2)cc1
inactive: T-47D breast 58.3% | BT-549 breast 74% | SW-620 colon 51.6% | MCF7 breast 32% | HCT-116 colon 72.4% | HCC-2998 colon 89.3% | KM12 colon 38.4%
active: MDA-MB-435 melanoma 4.22%

c1ccc(-c2cc(-c3cc(-c4ccccc4)on3)no2)cc1
inactive: T-47D breast 85.2% | BT-549 breast 99.4% | MDA-MB-435 melanoma 102% | SW-620 colon 51.5% | MCF7 breast 49.1% | HCT-116 colon 41.8% | HCC-2998 colon 94.2% | KM12 colon 92.8%

C=CCNC(=O)Cc1c(-c2ccc(OC)cc2)oc2c(OC)c3c(c(OC)c12)OCO3
inactive: T-47D breast 101% | BT-549 breast 100% | MDA-MB-435 melanoma 103% | SW-620 colon 103% | MCF7 breast 83.9% | HCT-116 colon 92.8% | HCC-2998 colon 116% | KM12 colon 96.2%

CCOC(=O)n1cc(-c2nonc2-c2cn(C)c3ccc(OC)cc23)c2cc(F)ccc21
inactive: T-47D breast 73% | BT-549 breast 86.9% | MDA-MB-435 melanoma 85.7% | SW-620 colon 80.5% | MCF7 breast 77.6% | HCT-116 colon 77.3% | HCC-2998 colon 91.9% | KM12 colon 77.7%
